POLB inh: DNA polymerase beta (human) inhibition | Pol beta primer extension/strand displacement, fluorescence kinetic | Potency, µM (top dose mostly 114 µM), hits mostly inhibitors | 340,000 tested, 1.3% active
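Homogeneous kinetic assay of primer extension and strand displacement by 10 nM Pol beta, preincubated 15 min at room temperature with compound before 50 nM substrate (final) was added. Read at 0 and 10 min; four-parameter Hill fit.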
L3MBTL1 inh: inhibitors of human L3MBTL1. Q9Y468. AlphaScreen L3MBTL1–H3K9me1 peptide binding. Potency, µM (titrated, usually from 57.1 µM), usual class: inhibitors. 230,000 tested, 0.66% active; further: nearly all actives have a fitted effect of over 60% in size
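Read-out is AlphaScreen signal from streptavidin donor and nickel chelate acceptor beads (10 ug/mL final each) bridging L3MBTL1 (50 nM) and biotinylated K9-monomethylated H3(1-15) peptide (75 nM), after 30 min compound exposure at room temperature.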
POLI inh: DNA polymerase iota (human) inhibition; Pol iota fluorescent replication assay, 10 min; Potency, µM (top dose mostly 115 µM), hits mostly inhibitors; 390,000 tested, 1% active
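Pol iota at 10 nM preincubated 15 min with compounds at room temperature; reaction started with fluorescent substrate, 50 nM final. Fluorescence read kinetically at 0 and 10 min; buffer-only wells as negative control.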
POLK inh: DNA polymerase kappa (human) inhibition | 400,000 tested, 0.53% active | Q9UBT6 | AID 588579 | Potency, µM (doses to about 107 µM), hits mostly inhibitors | purified Pol kappa, fluorescent DNA synthesis assay, 10 min
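First, compounds were pin-transferred onto 10 nM Pol kappa. After 15 min at room temperature, substrate was added to 50 nM final. Fluorescence was then measured kinetically at 0 and 10 min.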
Pol eta inh: DNA polymerase eta (human) inhibition; recombinant Pol eta, fluorescent DNA replication assay; Potency, µM (top dose mostly 114 µM), hits mostly inhibitors; 390,000 tested, 1.2% active
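Pol eta (10 nM) was preincubated with compounds for 15 min at room temperature, after which fluorescent replication substrate (50 nM final) was added to start the reaction. Fluorescence was read kinetically at 0 and 10 min.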
WRN helicase inh: inhibitors of human WRN helicase; AID 651768; Potency, µM (top dose mostly 114 µM), usual class: inhibitors; 360,000 tested, 0.46% active; WRN helicase unwinding, fluorescent forked duplex, kinetic; further: nearly all actives have a fitted effect of over 55% in size
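Primary qHTS, 1536-well format. 20 nM WRN + compound, 15 min RT; start with 100 nM forked fluorophore/quencher duplex, 2 mM ATP (final); kinetic read ex 525/em 598 nm.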
Hits are given with their value; i = inactive; ? = inconclusive; nt = not tested or not shown; [ ] = dose if it differs, or a comment. Hits are enriched below; roughly 2.5% of the tested compounds scored in any of these assays. The call rests on the fitted dose curve; in most records, active means well fitted curve in the direction sought with a large enough effect; inconclusive means small, poorly fitted or top-dose-only effect, or another doubt; inactive means no such curve, though single readings can be large; an effect the other way counts as inactive or inconclusive.

SMILES | POLB inh | L3MBTL1 inh | POLI inh | POLK inh | Pol eta inh | WRN helicase inh
N/C(=N\c1nc(CSc2ccc(Cl)cc2)cc(=O)[nH]1)Nc1ccccc1C(F)(F)F | i | i | i | i | i | i
CC(=O)OC[C@H]1O[C@@H](O/N=C(\C)CCN2CCCCc3nc(C)c(C)cc32)[C@H](OC(C)=O)[C@@H](OC(C)=O)[C@@H]1OC(C)=O | i | i | nt | nt | nt | nt
COc1cc(S(=O)(=O)O)c(C)cc1N=Nc1c(O)ccc2cc(S(=O)(=O)O)ccc12 | nt | nt | 44.7µM | 79.4µM | nt | nt
CS(=O)(=O)NN1C(=O)c2ccccc2NC12CCCC2 | i | i | i | i | i | i
Cc1ccccc1-c1nnn(CC(=O)N(C)CC(=O)Nc2ccccc2C(F)(F)F)n1 | nt | i | i | i | i | i
CN(C)c1ccc(CNC(=O)c2ccc3nc(Cc4ccccc4)oc3c2)cc1 | i | nt | 28.2µM | i | i | nt
O=[N+]([O-])c1cc(CN2CCN(c3cccc(C(F)(F)F)c3)CC2)c2cccnc2c1O | 17.8µM | nt | i | i | i | i
COc1ccc(C(=O)c2c(N)c(C(=O)Nc3cccc(OC)c3)c3ccccn23)cc1 | i | nt | i | i | nt | nt
C#CCn1cc(/C=C2\NC(=O)NC2=O)c2ccccc21 | 35µM | nt | ? | ? | ? | ?
O=C1CSC(=S)N1/N=C/c1ccc(O)c(O)c1O | 0.32µM | 1.1µM | i | 0.71µM | 0.71µM | 10µM
CCOC(=O)N1CCN(C(=O)c2c[nH]c3ccc(S(=O)(=O)N(C)c4ccc(F)cc4)cc3c2=O)CC1 | i | nt | i | i | i | i
CC(C)(C)NC(=O)CSc1nnc(-c2ccccc2)c(-c2ccccc2)n1 | i | nt | i | i | i | i
Cc1ccccc1-c1nccc(NCc2cccnc2)n1 | nt | nt | nt | i | nt | nt
COc1ccc(C(=O)NCCc2c[nH]c3ccccc23)cc1OC | i | i | i | i | i | i
O=C(O)Cn1cc(/C=N/NC(=O)c2cc3cc(Br)ccc3o2)c2ccccc21 | ? | nt | 71µM | i | i | ?
O=C(CNC(=O)/C=C/c1ccco1)N=Nc1c(O)[nH]c2ccccc12 | 8.91µM | nt | i | i | i | i
Cc1onc(-c2ccccc2)c1C(=O)Oc1cccnc1 | ? | i | i | i | i | i
CN(C)c1ccc(-c2cc(N(C)Cc3ccco3)ncn2)cc1 | nt | nt | nt | i | nt | nt
O=C(CSc1nnc(-c2ccc(S(=O)(=O)N3CCCC3)cc2)o1)NCc1ccccc1 | i | ? | i | i | i | i
CCC(C)NC(=O)c1cc2cc3ccc(OC)cc3nc2s1 (stereo not drawn) | 50µM | nt | i | ? | ? | i
Cc1ccsc1/C=N/n1c(-c2ccccn2)n[nH]c1=S | i | 31.6µM | i | i | i | i
COc1cccc2c1C(=O)c1c(O)c3c(c(O)c1C2=O)C[C@@](O)(C(=O)CO)C[C@@H]3OC1C[C@@H](N)[C@H](O)[C@H](C)O1 (stereo partly drawn) | nt | nt | nt | 18µM | nt | nt
O=C(Cc1cccs1)N=Nc1c(O)[nH]c2ccc(Br)cc12 | i | i | ? | i | i | ?
COC(=O)CCCC1=CC2=CC(=O)C(C)(OC(=O)c3cccs3)C(=O)C2=CN1Cc1ccco1 (stereo not drawn) | 50µM | nt | ? | ? | ? | i
O=S(=O)(NC1=NCCCCC1)c1ccc2sc(NS(=O)(=O)c3ccc4ccccc4c3)nc2c1 | i | nt | 11.2µM | i | ? | i
SMILES | POLB inh | L3MBTL1 inh | POLI inh | POLK inh | Pol eta inh | WRN helicase inh
COc1cc(OC)c2c(C)c(CC(=O)NCc3ccccc3OC)c(=O)oc2c1 | i | nt | i | i | 28.2µM | nt
Cc1cc(Nc2ccc(Cl)cc2C)nc(-n2nc(C)cc2C)n1 | i | nt | i | i | i | nt
Cc1cc(NC(=O)COc2cccc3cccnc23)no1 | 31.6µM | ? | nt | nt | nt | nt
Cc1cc2c(c(=O)o1)C1(C(=O)N(CC(=O)O)c3ccccc31)C(C#N)=C(N)O2 (stereo not drawn) | ? | ? | ? | ? | 20µM | i
CC(C)(C)c1cc2ncnc(N3CCCCC3)c2s1 | i | nt | i | i | i | i
O=c1c(S(=O)(=O)c2ccc(Cl)cc2)cn(Cc2ccc(F)cc2)c2ccc(F)cc12 | i | nt | 79.4µM | ? | i | nt
CCc1cc(CNC(=O)CCc2nnc(Cc3cccc(C)c3)o2)on1 | i | i | i | i | i | i
COc1ccc(NC(=O)c2ccc(CNc3c(NC4CCCCC4)c(=O)c3=O)cc2)cc1OC | i | nt | i | i | i | i
FC(F)(F)c1cnc(C(c2ccccn2)c2ncn[nH]2)c(Cl)c1 (stereo not drawn) | i | 8.91µM | i | i | i | i

Bioassay records (PubChem BioAssay)
